About 79,000 compounds went through this panel and 15% of them were active in at least one assay; those are over-represented in the sample as a whole. Activity calls are given as the source filed them. Rule as the data show it: active = growth inhibition above about 70%; inactive = the rest.
Assays:
[1] = NCI Yeast Anticancer Drug Screen. Data for the rad50 strain (AID 155);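 also: 0% = growth of vehicle-only cultures of the same strain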; conditions: S. cerevisiae rad50 strain growth inhibition; at 50.0 µM; stronger effect = higher value
Procedure, shortened: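 A DNA repair-deficient yeast mutant serves as the test organism; compound-induced growth inhibition is calculated against vehicle-treated cells.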

[2] = NCI Yeast Anticancer Drug Screen. Data for the mec2-1 strain (AID 157); conditions: S. cerevisiae mec2-1 strain, at 50.0 µM, stronger effect = higher value
Procedure, shortened: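 Cells of the genetically defined mec2-1 yeast strain are incubated with test compound. Inhibition of growth is calculated against vehicle-treated controls.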

[3] = NCI Yeast Anticancer Drug Screen. Data for the sgs1 mgt1 strain (AID 161);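 also: 0% = growth of cultures given vehicle only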; conditions: S. cerevisiae sgs1 mgt1 strain, at 50.0 µM, stronger effect = higher value
Procedure, shortened: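 Inhibition of yeast growth, normalised to vehicle-treated controls, is reported for a strain bearing genetic alterations in DNA damage repair.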

[4] = NCI Yeast Anticancer Drug Screen. Data for the cln2 rad14 strain (AID 165);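 also: 0% = growth equal to vehicle treated cultures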; conditions: S. cerevisiae cln2 rad14 strain, at 50.0 µM, stronger effect = higher value
Procedure, shortened: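 The screen exposed genetically defined yeast (cln2 rad14) to test compounds and scored growth inhibition relative to vehicle-treated controls.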

[5] = NCI Yeast Anticancer Drug Screen. Data for the bub3 strain (AID 167); conditions: S. cerevisiae bub3 mutant strain, at 50.0 µM, stronger effect = higher value
Procedure, shortened: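 Inhibition values come from growth of compound-treated mutant yeast normalised to vehicle-treated controls.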

[6] = NCI Yeast Anticancer Drug Screen. Data for the mlh1 rad18 strain (AID 175); conditions: S. cerevisiae mlh1 rad18 strain growth inhibition; at 50.0 µM; stronger effect = higher value
Procedure, shortened: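 Compound-treated yeast growth, normalised to vehicle controls. Strain bears defined DNA repair mutations.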

Measured: growth inhibition

Cc1ccc(-c2nc3ccccc3c(=O)n2/N=C/c2ccc(Cl)cc2Cl)cc1
inactive: [1] 9.05% | [2] 3.85% | [3] 7.65% | [4] 11.1% | [5] 7.35% | [6] 21.4%

NC(=O)c1ncn2c(=O)n(CCCl)nnc12
inactive: [1] -17.2% | [2] -9.4% | [3] 1.4% | [4] 19.5% | [5] -4.15% | [6] -47.2%

CN(C)c1ccn(C2OC(CO)C(O)C2SC(C)(C)C)c(=O)n1 (configuration not stated)
inactive: [1] -1.2% | [2] 3.95% | [3] -2.05% | [4] 10.8% | [5] -1.25% | [6] 13.8%

COc1cc(C)cc2c1C(=O)C(Br)=CC2=O
active: [1] 91.2% | [2] 92.3% | [3] 91.9% | [4] 91.8% | [5] 91.8% | [6] 89.8%

Cc1cnc2[nH]c(-c3cccc4ccccc34)cc(=O)c2c1
inactive: [1] 13.2% | [2] 7% | [3] 16.1% | [4] -6.6% | [5] 14.9% | [6] -21.6%

COc1ccccc1NC=O
inactive: [1] -1.5% | [2] -25.1% | [3] -3.65% | [4] 16.8% | [5] -7.4% | [6] 2.55%

CC(C)(O)CC(C)(c1ccccc1)c1ccccc1
inactive: [1] -9.95% | [2] 0.75% | [3] -1.25% | [4] -39% | [5] -13.1% | [6] -15.2%

NC(=S)N/N=C/c1ccc(OC(F)(F)F)cn1
inactive: [1] 27.1% | [2] 28.1% | [3] 46.5% | [4] 10.3% | [5] 59.5% | [6] 40.6%

COCCN1CCC(CO)C1 (configuration not stated)
inactive: [1] 4.85% | [2] 11.5% | [3] 20.1% | [4] 2.05% | [5] 11.9% | [6] 10.5%

CCCCCCCC(=O)N1C2CN3C4=C(C(=O)C(N)=C(C)C4=O)C(COC(N)=O)C3(OC)C21 (configuration not stated)
inactive: [1] 18.6% | [2] 13.1% | [3] 30.4% | [4] 20.8% | [5] 19.1% | [6] 47.1%

Cc1ccc(C(C)C)cc1OCCOCCCl
inactive: [1] -2.25% | [2] 12.8% | [3] -4.85% | [4] -148% | [5] -1% | [6] 10.8%

CCC1N(C)CCCN1C
inactive: [1] 9.25% | [2] -2.9% | [3] 10.2% | [4] 0.95% | [5] 0.9% | [6] 6.55%

O=[N+]([O-])c1ccc2c(c1)Sc1ccccc1N2
inactive: [1] -16.8% | [2] -14.4% | [3] -26.7% | [4] -21.8% | [5] -25.2% | [6] -22.6%

O=[N+]([O-])c1ccc(/C(CBr)=N/N2CCCCCC2)cc1
inactive: [1] -1.05% | [2] -16.9% | [3] -19.7% | [4] 7.9% | [5] -15.8% | [6] -4.55%

CCOC(=O)C(C)(C)C(O)C(C)C (configuration not stated)
inactive: [1] 20.7% | [2] -18.8% | [3] -15.2% | [4] 48.4% | [5] -12.7% | [6] 3.95%

COc1ccc(NC(=S)Nc2ccccc2)cc1
inactive: [1] 4.8% | [2] -36.8% | [3] -22.6% | [4] -46.9% | [5] -21.8% | [6] -8.4%

OCC(Cl)(Cl)C(Cl)(Cl)CO
inactive: [1] 8.2% | [2] -14.5% | [3] -12.7% | [4] -0.95% | [5] -28.6% | [6] -17.8%

CC/C(=C\c1ccc(OC)cc1)c1ccc(OC)cc1
inactive: [1] -16.1% | [2] -31.1% | [3] 7.05% | [4] 4.75% | [5] 1.75% | [6] -5.05%

C=C1CCc2ccccc2C1=O
inactive: [1] 23.4% | [2] -4% | [3] 4.25% | [4] -5.55% | [5] 7.15% | [6] 13.6%

CCOC(=O)C(=O)Cc1ccccc1[N+](=O)[O-]
inactive: [1] 26.1% | [2] 0.1% | [3] 7.75% | [4] -3.95% | [5] -3.8% | [6] 38%

O=C(O)/C=C\C(=O)Nc1ccc(S(=O)(=O)Nc2nccs2)cc1
inactive: [1] -0.8% | [2] -3.45% | [3] -15.2% | [4] 2.6% | [5] 1.6% | [6] -10.1%

CN(C)C(=O)CCCC(=O)c1cccc([N+](=O)[O-])c1
inactive: [1] 9.55% | [2] 3.5% | [3] 3.7% | [4] 10.6% | [5] 16% | [6] -13.3%

Cc1c(Br)c(Br)nn1C(C)C(=O)N(C)C (configuration not stated)
inactive: [1] 1.75% | [2] 1.6% | [3] -4.55% | [4] -40.8% | [5] -31.8% | [6] 4.45%

Cn1c(=O)n(CCn2c(=O)n(C)c3ccccc32)c2ccccc21
inactive: [1] -1.6% | [2] 14% | [3] -3.15% | [4] 3.55% | [5] 4.5% | [6] -3.8%

COC(=O)C(CO)NC(=O)C(CC(C)C)NC(=O)C(CC(C)C)NC(=O)OCc1ccccc1 (configuration not stated)
inactive: [1] 34.6% | [2] 4.5% | [3] 16.6% | [4] 11.6% | [5] -5.1% | [6] 13.2%

O=C(NNC1=NCCN1Cc1ccccc1)c1cccc(Cl)c1
inactive: [1] -6.1% | [2] -25.4% | [3] 13.3% | [4] 14.6% | [5] -0.8% | [6] 2.15%

C=C(CC(O)c1ccccc1)C(=O)Nc1ccccc1OC (configuration not stated)
inactive: [1] 25.9% | [2] 0.45% | [3] 13.3% | [4] 1.25% | [5] 6.3% | [6] 4.1%

CCOC(=O)C1=C(Nc2ccccc2)OC/C1=N\NC(=O)Cc1ccccc1
inactive: [1] -6.75% | [2] -23.7% | [3] -1.6% | [4] 0.85% | [5] 10.2% | [6] -19.1%

COc1ccc(C2(C)OCCC(C)O2)cc1 (configuration not stated)
inactive: [1] -0.25% | [2] -18.1% | [3] 0.1% | [4] -24.1% | [5] -5.2% | [6] 10.6%

COC(=O)c1cc2ccccc2c2c3c(ccc12)OCO3
inactive: [1] 9.4% | [2] -0.15% | [3] -10.3% | [4] -43.6% | [5] -4.05% | [6] -14.3%

COC(CN1C(=O)CSC1=S)OC
inactive: [1] 10.8% | [2] -1.65% | [3] 27.1% | [4] 17.2% | [5] 29.1% | [6] -6.8%

ClCc1c(-c2ccccc2)nn(-c2ccccc2)c1CCl
inactive: [1] 8.65% | [2] 14.2% | [3] 38.5% | [4] 6.05% | [5] 57.5% | [6] 37%

CCN(CC)Cc1cc(C(C)(C)CC)cc(-c2ccccc2)c1O
inactive: [1] -11.2% | [2] -33.6% | [3] -12.6% | [4] -24.9% | [5] 8.5% | [6] -4.1%

N#CC(C#N)=C(N)/C(C#N)=C/c1ccc(O)c(O)c1
inactive: [1] -14.2% | [2] -4.9% | [3] -5.25% | [4] 3.7% | [5] 2.4% | [6] 6.85%

CCCCC1C/C=C/C=C/C=C/C=C/C(OC2OC(C)C(O)C(N)C2O)CC2OC(O)(CC(O)CC3OC3/C=C/C(=O)O1)CC(O)C2C(=O)O (configuration not stated)
inactive: [1] 30.6% | [2] 9.5% | [3] 2.75% | [4] 17.6% | [5] -1.7% | [6] 11.2%

Cc1ccc(N=C2SC(=NN(C)C)SC2=Nc2ccc(C)cc2)cc1
inactive: [1] 18.9% | [2] -14.1% | [3] 8.35% | [4] -20.3% | [5] -5.25% | [6] -11.6%

Cc1c2cnccc2c(CO)c2[nH]c3ccccc3c12
inactive: [1] 11.6% | [2] -10.2% | [3] 8.2% | [4] 4.6% | [5] -10.9% | [6] 59.7%

CCCCCCCCCCCCCCCCS(=O)(=O)N/N=C(\c1ccc(C(C)C)cc1)N1CCOCC1
inactive: [1] 1.3% | [2] -18.4% | [3] 12.7% | [4] 9.3% | [5] -1.5% | [6] 5.75%

Cc1cc(O)c(C(C)C)cc1N=Cc1ccccc1O
inactive: [1] -38.4% | [2] -23.6% | [3] -58.2% | [4] -29.7% | [5] -21.6% | [6] -5.8%

c1ccc2cc(-c3csc4ccccc34)ccc2c1
inactive: [1] 12.8% | [2] -16.4% | [3] 17.1% | [4] -8.05% | [5] 15.4% | [6] 9.15%

O=C(O)c1cccc(O)c1C(=O)O
inactive: [1] 29.2% | [2] -3.4% | [3] 21.9% | [4] 21.2% | [5] 0.75% | [6] 33.9%

NC(Cc1ccccc1)=NCC(=O)O
inactive: [1] -40.5% | [2] -7.9% | [3] -29.4% | [4] -79.9% | [5] -19.7% | [6] -25.2%
